Hits are enriched below; roughly 21% of the tested compounds scored in any of these assays.
Shiga toxin inh – Shiga toxin inhibition; 290,000 compounds, 9.2% hits; Vero cells, Shiga toxin protein synthesis inhibition reporter; inhibition, % at 38.7 µM; in the data active = inhibition mostly above about 28%, no sharp cut-off; inactive = mostly below about 43%; also: 0% is about no effect
NS1 function inh – inhibitors of influenza NS1 protein function; Potency, µM (doses to about 46.1 µM), without a hit: at the top dose activity, positive = more growth; 270,000 compounds, 0.4% hits; AID 2326; also: potency is read from the fitted curve at half-maximal effect; actives are rising curves; nearly all actives have a fitted effect of over 50% in size
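S. cerevisiae expressing influenza A NS1, grown in glucose, washed, then diluted 1:100 into pH 6.0 -URA galactose medium with 23 nl compound. Growth recovery read as OD600; NS1-free strain serves as control.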
SARS PLpro yeast – SARS-CoV PLP inhibition in yeast | 330,000 compounds, 0.19% hits | AID 485353 | S. cerevisiae expressing SARS-CoV PLpro, growth rescue | Potency, µM (doses to about 32.9 µM), for inactives: top-dose activity, positive = growth rescue, hits mostly activators; also: potency is read from the fitted curve at half-maximal effect; 0% is about no effect; nearly all actives have a fitted effect of over 55% in size
Pf growth 96h – inhibits malaria parasite growth, 96 h | Potency, µM (doses to about 28.7 µM), without a hit: top-dose activity change, negative = inhibition, most hits filed as inhibitors | 320,000 compounds, 6.9% hits | P. falciparum luciferase reporter growth, 96 h | AID 504834; active = well fitted inhibition curve with a large enough effect; inconclusive = small, poorly fitted or top-dose-only effect, or another doubt; inactive = no such curve, though single readings can be large or run the other way; also: potency is read from the fitted curve at half-maximal effect; % is scaled to controls: 0 for no effect and ±100 for the full control effect
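Luminescence readout: decreased luciferase signal marks inhibited growth of reporter-expressing P. falciparum in infected red cells (2% hematocrit, 0.05% parasitemia final), exposed to compound two generations (96 h, 37 C, 5% CO2).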
Pf growth 48h – inhibits P. falciparum growth in the first generation, 48 h. P. falciparum luciferase growth in erythrocytes, 48 h. Potency, µM (highest dose often 28.7 µM), for the others: at the top dose activity change, negative = inhibition, most hits filed as inhibitors. 310,000 compounds, 5.9% hits; active = well fitted inhibition curve with a large enough effect; inconclusive = small, poorly fitted or top-dose-only effect, or another doubt; inactive = no such curve, though single readings can be large or run the other way; also: potency is read from the fitted curve at half-maximal effect; % is scaled to controls: 0 for no effect and ±100 for the full control effect
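Here the parasites carry a stable luciferase gene and grow inside erythrocytes in Albumax-based RPMI medium with compound for one erythrocytic cycle. Activity is scored as loss of luminescent signal.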
Cycloheximide cs – affects cycloheximide protein synthesis inhibition readout, counter-screen | cell reporter, cycloheximide protein synthesis inhibition counterscreen | max response, % | 300,000 compounds, 12% hits | AID 2314; in the data active = max response mostly above about 13%, no sharp cut-off; inactive = mostly below about 14%; also: read at 38.3 µM for the half of the compounds with a filed dose; 0% is about no effect
* marks the source's active call; other numbers are inactive results; i = inactive; ? = inconclusive; nt = not tested or not shown; [ ] = remark or other dose. Unless noted, calls follow the shape of the full dose curve.

SMILES	Shiga toxin inh	NS1 function inh	SARS PLpro yeast	Pf growth 96h	Pf growth 48h	Cycloheximide cs
CC(C)CC(=O)C1=C(O)C(=O)N(Cc2ccccc2)C1c1ccccc1 (stereo not given)	nt	10.2%	4.3%	-11.1%	30.2%	1.4
Cc1cc(C(=O)Nc2sc3c(c2C#N)CCC(C)C3)no1 (stereo not given)	75.5*	-6.1%	-1.5%	16.7%	82.0%	35.7*
Cn1ncc(Br)c1NC(=O)Nc1ccc(Cl)cc1	-6.0	1.1%	0.7%	-5.0%	-12.8%	-6.6
Cc1nc2ccccc2c(=O)n1-c1ccc(Br)cn1	55.5*	-1.9%	-0.5%	77.4%	111.6%	27.0*
COc1ccc(C2C(C#N)=C(N)N(c3ccccc3)C3=C2C(=O)CCC3)cc1Cn1cc([N+](=O)[O-])cn1 (stereo not given)	-22.7	23.4%	-20.2%	14.7µM*	8.28µM*	-4.3
CCN(C(=O)CN1C(=O)S/C(=C\c2cccc(Cl)c2)C1=O)C1CCS(=O)(=O)C1 (stereo not given)	1.4	3.7%	3.4%	11.7µM*	?	-1.9
CCCSc1sc(C(=O)OC)c(-c2cccs2)c1C#N	-0.7	-3.3%	0.6%	10.4µM*	10.4µM*	0.7
Cc1cc2c(cc1C)C(c1ccccc1OC(C)C)CC(=O)N2 (stereo not given)	-4.2	-45.2%	-3.5%	?	?	-1.1
CC(C)Cn1c(SCC(=O)Nc2cccnc2Cl)nnc1-c1ccco1	nt	nt	-3.2%	nt	nt	nt
N#CC(C#N)=Cc1ccc(OC(=O)c2ccccn2)cc1	17.3	-20.5%	-20.6%	30.0%	10.3%	9.0
O=C(Nc1ccc(NC(=O)c2cccnc2Cl)cc1)c1cccc(Cl)c1	39.6*	-13.0%	-0.7%	7.2%	14.5%	21.0
CCCCCOC(=O)c1[nH]c2c(c1C)C(=O)CC(c1ccco1)C2 (stereo not given)	-6.5	-29.1%	-3.0%	23.2%	0.657µM*	4.9
C[C@@]1(CO)[C@H](O)CC[C@@]2(C)[C@H]1CC[C@H]1C[C@@H]3C[C@@]12CC[C@]3(O)CO	-10.9	-2.5%	-1.4%	0.586µM*	0.522µM*	-2.4
CNC(=O)c1csc(-c2ccncc2)n1	-5.5	-0.8%	3.6%	5.6%	1.3%	10.4
CSCC[C@H](NC(=O)[C@H](CC(C)C)NC(=O)CNC(=O)[C@H](Cc1ccc(O)cc1)NC(=O)[C@H](Cc1ccccc1)NC(=O)[C@H](CCC(N)=O)NC(=O)[C@H](CCC(N)=O)NC(=O)[C@@H]1CCCN1C(=O)[C@H](CCCCN)NC(=O)[C@@H]1CCCN1C(=O)[C@@H](N)CCCN=C(N)N)C(N)=O	-5.6	nt	nt	nt	nt	-2.3
Cc1cc(C)c(NC(=O)/C(=C/c2ccccc2)c2ccccc2)c(C)c1	-8.2	-16.4%	-39.3%	14.2%	4.15µM*	-3.0
CC/C(=N/NS(=O)(=O)c1ccc(Cl)cc1)c1ccc(O)cc1	-1.7	1.5%	-3.0%	28.7%	14.4%	-2.7
C=CCn1c(C)cc(C(=O)COC(=O)c2ccc3c(c2)NC(=O)CS3)c1C	39.5*	13.4%	20.5%	-7.7%	29.2%	18.4*
CC1CCN(c2ccc(NC(=O)c3cccnc3Cl)cc2)CC1	-16.2	?	-0.2%	10.4µM*	21.4%	5.3
Cc1ccccc1NC(=O)Nc1ccccc1C(N)=O	13.6	-4.6%	1.1%	i	0.4%	-2.9
CCOC(=O)C1CCN(C(=O)c2ccccc2NC(=O)C2=C(C)OCCS2)CC1	-7.5	8.0%	-2.1%	?	10.4µM*	-1.9
CC(C)C(C(=O)NCc1ccco1)N(Cc1ccco1)C(=O)CNS(=O)(=O)c1ccccc1 (stereo not given)	-3.0	4.4%	2.4%	-0.1%	-10.0%	1.4
O=C1CCCC(O)=C1N=Nc1ccc2c(c1)OCO2	47.5*	1.1%	2.7%	123.3%	99.4%	76.3*
Cc1ccc(-c2[nH]c(-c3ccc(Cl)cc3)nc2SCC(=O)NCC2CCCO2)cc1 (stereo not given)	-4.7	12.1%	9.0%	9.28µM*	?	-2.3
Cc1ccc(C(=O)NNC2=NC(C)(C)Cc3ccccc32)cc1	-3.5	0.3%	0.0%	-1.7%	-2.0%	1.0
SMILES	Shiga toxin inh	NS1 function inh	SARS PLpro yeast	Pf growth 96h	Pf growth 48h	Cycloheximide cs
O=C(CSC(=S)N1CCOCC1)Nc1ncc2c(n1)CC(c1ccco1)CC2=O (stereo not given)	-7.6	3.6%	1.6%	11.5%	13.2%	-1.1
FC(F)(F)C(F)(F)c1nnc2ccc(-n3ccnc3)nn12	-18.3	nt	-2.6%	?	-17.6%	11.9
CNCC(C)COc1ccccc1OCc1ccccc1 (stereo not given)	-17.3	-7.0%	27.7%	11.7µM*	?	-3.3
COC(=O)C1=C(N)OC2=C(C(=O)CCC2)C1c1ccc2c(c1)OCO2 (stereo not given)	-8.2	-6.3%	8.5%	-15.2%	20.1%	-2.3
CCOC(=O)C1=C(C)N=c2s/c(=C\c3ccc(C(=O)O)cc3)c(=O)n2C1c1ccc(F)cc1 (stereo not given)	-8.0	-1.8%	-2.5%	?	?	-2.0
O=C(COc1ccccc1)Nc1ccc(-c2nnc(-c3ccco3)o2)cc1	2.2	9.6%	-4.9%	nt	5.9%	-3.7
Cc1ccc2oc(-c3cccc(N)c3)nc2c1	57.9*	nt	-9.8%	-15.0%	i	25.5*
CCCCOc1ccc(Cc2n[nH]c(=S)n2N)cc1	14.4	8.6%	-32.8%	0.0%	?	2.2
CCCn1nc(NC(=O)c2cccs2)c2cc3ccc(C)cc3nc21	-1.4	-6.7%	0.8%	?	2.94µM*	-1.1
CCOC(=O)c1ccc(NC(=O)N2CCN(c3ccccc3OC)CC2)cc1	94.3	-4.8%	-0.5%	72.5%	?	20.6
COc1ccc(CNc2nc(NCc3ccc(OC)cc3)c3ncn(C4CCCCC4)c3n2)cc1	36.8*	nt	nt	nt	nt	49.5*
Cc1noc(C)c1S(=O)(=O)NCc1cccc(Cl)c1	nt	nt	11.0%	?	-26.9%	nt
Cc1ccc(-c2nc(C=Nc3ccccc3)c(O)o2)cc1	84.7*	nt	1.0%	71.8%	46.3%	51.4*
COc1ccccc1C(=O)NC(=O)COC(=O)CCS(=O)(=O)c1ccc(C)cc1	nt	nt	2.4%	?	5.5%	nt
CCn1nc(C(=O)N[C@@H](CCSC)c2nc3ccccc3[nH]2)c2ccccc2c1=O	23.0	-14.2%	2.5%	?	nt	24.7*
CN(CCOc1ccccc1)C(=O)C1CCC(=O)N(CCCN2CCCC2=O)C1 (stereo not given)	-4.8	-0.9%	-2.8%	?	7.7%	-2.5
NC(=O)C1CCN(C(=O)c2ccc(-c3ccccc3Cl)o2)CC1	nt	nt	-1.8%	173.0%	198.6%	nt
O=C(COC(=O)C1CCC1)Nc1ncc(Cl)cc1Cl	nt	nt	-0.1%	21.6%	12.5%	nt
Cc1cc2c(c(=O)n1Cc1ccccc1)C1O[C@](CCCCN3C(=O)c4ccccc4C3=O)(Cc3cc(C#N)ccc31)O2	i	19.7%	8.3%[6.58 µM]	?	?	-1.8
COc1cccc(-c2cccc(NC(=O)C3CCN(Cc4cccc(C)n4)CC3)c2)c1	-30.0	-6.7%	?	7.7%	?	-3.4
COc1ccccc1OCCOCCOc1ccc(C)cc1[N+](=O)[O-]	-12.8	-12.1%	27.7%	?	-6.7%	-1.0
O=C(Nc1ccccc1)c1ccc(-c2ccc([N+](=O)[O-])cc2)o1	68.8*	-1.6%	-3.8%	37.3%	?	31.3*
CCOc1ccc(C(=O)N/N=C(\c2ccccc2)c2ccccn2)cc1	61.4*	-64.4%	-38.4%	11.7µM*	13.1µM*	42.3*

Bioassay records as filed in PubChem BioAssay.
